In PubChem BioAssay (NCATS):
Records with an inconclusive call do not appear. A number with no mark means an inactive call. Activity calls are given as the source filed them. Calls come from the whole dose curve; as a rule, active = well fitted inhibition curve with a large enough effect; inconclusive = small, poorly fitted or top-dose-only effect; inactive = no such curve, though single readings can be large or run the other way.

target: Rap guanine nucleotide exchange factor 3 (Homo sapiens) (UniProt O95398); assay: Confirmatory qHTS for antagonist of cAMP-regulated guanine nucleotide exchange factor 3 (EPAC1) (AID 1645880); settings: EPAC1 Rap1B-BODIPY-GDP exchange, fluorescence; activity, negative = inhibition: at 115 µM (top of the series); note: nearly all actives have a fitted effect of over 55% in size
Sequence (O95398 whole entry, looked up): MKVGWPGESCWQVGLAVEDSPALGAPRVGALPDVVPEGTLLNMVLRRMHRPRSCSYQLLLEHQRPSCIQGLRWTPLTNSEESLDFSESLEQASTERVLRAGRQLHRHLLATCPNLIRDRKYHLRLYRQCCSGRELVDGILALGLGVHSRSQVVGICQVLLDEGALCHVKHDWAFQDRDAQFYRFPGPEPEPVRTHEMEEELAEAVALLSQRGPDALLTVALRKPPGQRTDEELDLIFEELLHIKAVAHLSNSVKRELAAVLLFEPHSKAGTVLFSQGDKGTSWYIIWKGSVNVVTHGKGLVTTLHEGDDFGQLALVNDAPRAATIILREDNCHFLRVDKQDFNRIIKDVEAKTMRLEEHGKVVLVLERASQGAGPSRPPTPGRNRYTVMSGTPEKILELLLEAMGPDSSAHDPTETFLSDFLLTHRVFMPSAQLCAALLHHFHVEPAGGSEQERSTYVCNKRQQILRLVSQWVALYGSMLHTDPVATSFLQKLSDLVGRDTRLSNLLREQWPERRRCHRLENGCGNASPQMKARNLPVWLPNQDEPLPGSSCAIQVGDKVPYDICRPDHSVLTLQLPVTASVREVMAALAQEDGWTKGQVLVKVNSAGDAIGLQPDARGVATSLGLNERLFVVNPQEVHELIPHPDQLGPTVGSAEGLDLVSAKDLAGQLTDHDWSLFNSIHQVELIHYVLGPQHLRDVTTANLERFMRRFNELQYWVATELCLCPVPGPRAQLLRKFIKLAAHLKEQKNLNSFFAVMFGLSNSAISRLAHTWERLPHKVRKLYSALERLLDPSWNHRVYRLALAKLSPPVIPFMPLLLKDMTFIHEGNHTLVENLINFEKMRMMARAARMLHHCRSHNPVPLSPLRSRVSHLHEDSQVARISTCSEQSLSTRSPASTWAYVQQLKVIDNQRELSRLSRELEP
Description: Assay Provider (PI): Xiaodong Cheng Ph.D. The University of Texas Medical Branch, […], TX MLPCN Grant: NS066510 In multi-cellular eukaryotic organisms, the effects of cAMP are transduced by two ubiquitously-expressed intracellular cAMP receptors, the classic protein kinase A/cAMP-dependent protein kinase (PKA/cAPK) and the more recently discovered exchange protein directly activated by cAMP/cAMP-regulated guanine nucleotide exchange factor (EPAC/cAMP-GEF). Both PKA and EPAC are ubiquitously expressed in all tissues, and an increase in intracellular cAMP levels will lead to the activation of both PKA and EPAC. Therefore, careful dissections of the individual role and relative contribution of EPAC and PKA within the overall cAMP signaling in various model systems are critical for further elucidating the mechanism of cAMP signaling. To date no EPAC-specific antagonists and agonist, as well as isoform-specific agonists have been reported, and developing EPAC-specific pharmacological probes to determine the physiological functions that EPAC play in the overall cAMP-mediated signaling remains a major challenge within the research field. Furthermore, identified regulators of EPAC may lead to new mechanism-based therapeutic strategies specifically targeting the EPAC / cAMP-signaling components as EPAC has been implicated to play important roles in major human pathological conditions such as diabetes, heart disease, and cancer. This qHTS will be used to screen the Molecular Libraries Small Molecule Repository (MLSMR) as a concentration-titration series using the NCGC unique quantitative screening (qHTS) platform to find activators for EPAC1. In addition, this assay will also be used as a counterscreen for the EPAC2 qHTS. This fluorescent based assay is developed and validated for EPAC1 that measures exchange using EPAC effector Rap1 complex with BODIPY-GDP, a GDP analog with a tethered fluorophores. Activators are identified by monitoring the change in fluorescence signal as the exchanged free BODIPY-GDP has a reduced fluorescence compared to Rap1-bound BODIPY-GDP. Increase in signal (activation) is the desired outcome for the EPAC1 agonist while no activity in this assay is desired for the EPAC2 agonist counterscreen. Reference: [1] de Rooij, J., Zwartkruis, F. J., Verheijen, M. H., Cool, R. H., Nijman, S. M., Wittinghofer, A., and Bos, J.L. (1998) Nature 396, 474-477. Kawasaki, H., Springett, G. M., Mochizuki, N., Toki, S., Nakaya, M., Matsuda, M., Housman, D. E., and Graybiel, A. M. (1998) Science 282, 2275-2279.
Briefly, three uL of reagents (100 nM EPAC1, 250 nM RAP1B-BODIPY-GDP, 50 uM GDP) were dispensed into a 1536-well Greiner black solid-bottom medium binding assay plate. Controls and test compounds (23 nL) were transferred to the plate via a Kalypsys pin tool equipped with a 1536-pin array. The plates were centrifuged at 1,000 rpm for 15 seconds followed by 5 minute incubation at room temperature. The assay plates were read at 5 minute intervals for 30 minutes in the ViewLux plate reader using 480nm excitation and 540nm emission filters. The results were normalized to the […] positive control ATA and DMSO.
Potency is the fitted concentration of half-maximal effect.

Compound | activity, negative = inhibition [%] | Potency
CCC(C)n1c(=N)c(C#N)cc2c(=O)n3ccccc3nc21 (stereo not given) | 48.2 | –
CCOc1ccccc1Oc1nc(C)nc2c1oc1ccccc12 | -17.6 | –
O=C(Cc1ccc(F)cc1)Nc1ccccc1Sc1ccccc1 | -24.8 | –
O=C1OC(c2ccccc2)Sc2ccccc21 (stereo not given) | -11.9 | –
COC(=O)c1cc(C#N)c(Oc2ccccc2OC)nc1C | -16.1 | –
COc1ccc2c3c(cccc13)C(=O)CC2 | 385 | –
Cc1cccc(N2C(=O)c3cccc4c(N)ccc(c34)C2=O)c1 | 366 | –
O=C(Cn1ccc(=O)[nH]c1=O)c1ccc([N+](=O)[O-])o1 | -12.6 | –
CN(Cc1ccc(Cl)cc1Cl)C(=O)CN1C(=O)NC2(CCCC2)C1=O | -12.2 | –
COc1cc(Br)cc(C(=O)N2CCc3ccccc32)c1OC | -22.6 | –
Cc1nn(C(=O)c2ccco2)c(C)c1Sc1ccccc1 | -22.4 | –
COc1ccc2c(c1)C(=O)CCC2c1ccccc1 (stereo not given) | -29.3 | –
O=C(O)CN1C(=O)/C(=C\c2cc(Br)ccc2OCc2ccc([N+](=O)[O-])cc2)SC1=S | – | 30.1 µM (active)
C=CCn1c(SCc2cc([N+](=O)[O-])cc3c2OCOC3)nc2cc(C(=O)O)ccc2c1=O | – | 75.7 µM (active)
O=C1[C@H]2CCC=C[C@H]2[C@H](c2ccccc2Br)N1Cc1ccccc1 | -21.6 | –
CC(=O)Nc1c(C)nn(-c2ccccc2)c1N1CCC(C(=O)NCc2cccc(F)c2)CC1 | -42.4 | –
Cc1c2cn[nH]c(=O)c2c(C)n1-c1ccccc1 | -12.9 | –
O=C(Nc1ccc(-c2nnc(-c3ccco3)o2)cc1)C(c1ccccc1)c1ccccc1 | -21.6 | –
O=C(O)Cc1ccc(N=Nc2c(O)c(C(=O)O)cc3ccccc23)cc1 | – | 33.8 µM (active)
Cc1cccc(CNC(=O)c2ccc(-c3nc(CS(=O)(=O)c4ccccc4)c(C)o3)cc2)c1 | -17.4 | –

Compound | activity, negative = inhibition [%] | Potency
CC1CCCN(C2(O)C(=O)Nc3ccc(Br)cc32)C1 (stereo not given) | -8.53 | –
COC(=O)c1c(SC)nc2ccccc2c1OCc1ccccc1Cl | -30 | –
N#Cc1c(-c2cccs2)nc(SCc2ccc(Cl)cc2)[nH]c1=O | – | 42.6 µM (active)
CCCCN(CCCC)c1ccc(/C=C/c2ccnc3ccccc23)cc1 | 5.83 | –
O=C(NCc1ccccc1F)c1ccc(CN2CC(=O)N3CCCCC3C2=O)cc1 (stereo not given) | -21.6 | –
O=C(OCCN1C(=O)c2cccc3c(N4CCOCC4)ccc(c23)C1=O)c1cccc(Cl)c1 | 333 | –
Cc1ccc(N2CC(NC(=O)C(=O)c3c[nH]c4ccccc34)CC2=O)cc1C (stereo not given) | -15 | –
COc1ccc(OCC(=O)OCCNC(=O)c2cccnc2)cc1 | -8.34 | –
COc1ccc(CNC(=O)C(C#N)c2nc3ccccc3nc2N2CCCC2)cc1 (stereo not given) | 258 | –
CC(=O)c1ccccc1NC(=O)COC(=O)CSCC(=O)Nc1cc(C)on1 | -24.5 | –
C/C=C/C(=O)Nc1cccc(C2=NOC3(C2)C[C@@H](C(N)=O)N(C(=O)/C(C)=C/C)C3)c1 (stereo not given in full) | -6.95 | –
Cc1ccc(N2CC(c3nc4ccccc4[nH]3)CC2=O)c(C)c1 (stereo not given) | -27.2 | –
O=[N+]([O-])c1ccc(Sc2cccc[n+]2[O-])c2nonc12 | – | 31.6 µM (active)
O=C(O)CN1C(=O)/C(=C\c2ccccc2OCc2ccc(Cl)cc2)SC1=S | – | 37.9 µM (active)
Cc1nc(-c2ccc(C(=O)Nc3cccc(Br)c3)cc2)cs1 | -26.3 | –
COC(=O)c1ccc2nc(-c3ccc(Cl)cc3)c(Cc3cccc(F)c3)n2c1 | -5.72 | –
Cc1cc(/C=C2\SC(=S)NC2=O)cc(C)c1O | – | 33.8 µM (active)
C[C@H](CO)N1C[C@H](C)[C@@H](CN(C)C)Oc2c(NS(=O)(=O)c3ccccc3)cccc2C1=O | -15.9 | –
CCOC(=O)N1CCc2c(sc3c2c(=O)n(-c2ccc(F)cc2)c(=O)n3CC(=O)c2ccc(Cl)cc2)C1 | -5.37 | –
COC(=O)c1cn(C(=O)c2ccccc2Cl)c2ccccc12 | -19.9 | –
